Compound activity deposited in PubChem BioAssay by The Scripps Research Institute Molecular Screening Center.
Only some compounds are listed: those with a hit (about 2.4% of all), similar ones and a draw of the others.
CHO-K1 Ca ag = nonselective activator or artifact in parental CHO-K1 cells | Fluo-8 calcium fluorescence; scaled to maximal ATP response, vehicle zero | activation, % at 3 µM | hit rate 0.48% among 360,000; in the data active = activation above about 15%;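 also: untransfected CHO-K1 host cells lacking M1 receptor as counterscreen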
M1 antag = antagonists of human M1 muscarinic receptor. P11229. CHO-K1 hM1, Fluo-8 calcium fluorescence, ACh EC80 antagonist. inhibition, % at 3 µM. hit rate 1.3% among 360,000. AID 588852;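 active = percent inhibition above its own plate's cutoff, namely the mean of that plate's compound wells plus 3 SD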;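 also: peak over basal fluorescence ratio during 140 s after agonist addition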
Target sequence (P11229 whole entry, looked up): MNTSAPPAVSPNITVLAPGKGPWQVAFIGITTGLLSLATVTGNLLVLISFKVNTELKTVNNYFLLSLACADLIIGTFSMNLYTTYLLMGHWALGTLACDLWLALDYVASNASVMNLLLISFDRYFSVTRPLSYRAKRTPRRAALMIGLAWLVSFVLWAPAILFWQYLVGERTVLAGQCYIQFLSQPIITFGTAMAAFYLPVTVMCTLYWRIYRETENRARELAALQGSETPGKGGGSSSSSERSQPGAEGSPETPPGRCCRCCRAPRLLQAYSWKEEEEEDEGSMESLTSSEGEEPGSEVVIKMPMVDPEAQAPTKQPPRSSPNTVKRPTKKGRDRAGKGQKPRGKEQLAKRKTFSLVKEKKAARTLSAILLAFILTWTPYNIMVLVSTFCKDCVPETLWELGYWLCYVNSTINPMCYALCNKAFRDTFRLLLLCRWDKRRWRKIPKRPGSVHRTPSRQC
CHO-K1 Ca antag = counter-screen for M1 antagonists: effect in parental CHO-K1 cells. ATP-induced calcium, Fluo-8 fluorescence. inhibition, % at 3 µM. hit rate 0.6% among 360,000;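 active = inhibition above a per-plate cutoff, the plate's mean sample inhibition plus 3 SD, cut at about 24% in these data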
M1 PAM parental = M1 PAM counterscreen hit in parental CHO-K1 cells; ATP EC20, Fluo-8 calcium fluorescence; 0% at ATP EC20, 100% at ATP max; activation, % at 3 µM; hit rate 0.02% among 360,000; AID 602247;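 active = activation above the run cutoff, the mean activation of all test compounds plus 3 SD, cut at about 40% in these data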;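 also: peak over basal fluorescence ratio in a 140 s read after ATP addition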
M1 ag = agonists of human M1 muscarinic receptor | CHO-K1 hM1, Fluo-8 calcium fluorescence, agonist mode; 0% DMSO, 100% acetylcholine EC100 | activation, % at 3 µM | hit rate 0.33% among 360,000;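 active = activation above the run's mean compound activation plus 3 SD, cut at about 16% in these data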;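 also: peak over basal fluorescence ratio within a 140 s kinetic read after compound addition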
M1 PAM = positive allosteric modulators of human M1 muscarinic receptor; P11229; AID 588819; hit rate 0.088% among 360,000; activation, % at 3 µM; CHO-K1 hM1, Fluo-8 calcium fluorescence, ACh EC20; 0% = ACh EC20, 100% = maximal ACh; in the data active = activation above about 19%, passing the limit was not always enough
Large screens that a line does not name were inactive.

Cc1ccc(C(=O)NCC(=O)OCC(=O)Nc2cc(S(=O)(=O)N3CCOCC3)ccc2C)cc1	none
O=C(Nc1ccccc1)Nc1ccc2snnc2c1	none
Cc1ccccc1OCC(=O)NCC(c1ccco1)N1CCCCC1 (stereo unspecified)	M1 antag 28
O=C(O)Cc1ccc(NC(=O)c2cccc(NC(=O)c3ccco3)c2)cc1	CHO-K1 Ca antag 28
CSc1nc(Oc2ccc(F)cc2F)cc(C(F)(F)F)n1	CHO-K1 Ca antag 26
CC(C)(C)c1ccc(S(=O)(=O)N2CCSC2)cc1	M1 antag 39.1
O=C1CCCC2=C1C(c1ccccc1)C1C(=O)c3ccccc3C1=N2 (stereo unspecified)	none
CC(=O)c1cnc2c(-c3ccc(Cl)cc3)cnn2c1C	CHO-K1 Ca antag 30
CN(C)CCCCCNCCCNC(=O)/C=N\O	none
COc1ccccc1C(=O)NCCN1CCCC1	none
CCOC(=O)CN(Cc1sccc1C)C(=O)Nc1ccc(OC)cc1OC	CHO-K1 Ca antag 25.0
O=C(COC(=O)c1ccccc1)Nc1cccc(S(=O)(=O)NC2=NCCCCC2)c1	none
CN(Cc1ccc(C#CCCO)cc1)CC1CCCN(CCc2ccc(Cl)cc2)C1 (stereo unspecified)	M1 antag 40
O=C(CNC1CCCC1)Nc1ccc(S(=O)(=O)N2CCCCC2)cc1	none
CSc1cccc(CN2CCC(Oc3cccc(C(=O)N4CCCC4)c3)CC2)c1	none
CC(=O)N1CCCc2cc(S(=O)(=O)N3CCCC(C(=O)N4CCN(c5ccccc5)CC4)C3)ccc21 (stereo unspecified)	CHO-K1 Ca ag 16
CCCOc1ccc(/C(O)=C2/C(=O)C(=O)N(CCN(C)C)C2c2ccco2)cc1 (stereo unspecified)	none
Cc1cc(C)c2nc(N3CCOCC3)c(C#N)cc2c1	none
CCOC(=O)C1CCN(S(=O)(=O)c2cn(C)c(=O)n(C)c2=O)CC1	M1 antag 32.1
Cc1ccc2nc3n(c(=O)c2c1)-c1cc2ccccc2cc1C(=O)NC3Cc1ccc(O)cc1 (stereo unspecified)	none
CC(NC(=O)c1cc(COc2ccc3ncccc3c2)on1)c1ccc(F)cc1 (stereo unspecified)	M1 antag 34
O=C(O)COCC(=O)N1CCN(C(c2ccccc2)c2ccccc2)CC1	M1 antag 58
CCOCCNC(=O)c1ccccc1C(=O)NCCOCC	CHO-K1 Ca antag 30
Cc1cc(NC(=O)CSc2nc(N)c(NC(=O)c3ccc(F)c(F)c3)c(=O)[nH]2)no1	none
CCOC(=O)C1CCCN(C(=O)/C=C/c2cc(OC)c(OC)c(OC)c2)C1 (stereo unspecified)	M1 ag 24
CCN(CC)c1ccc(C=C2SC(=S)NC2=O)cc1	M1 antag 83, M1 ag 111
COc1ccc(N2CC(NC(=O)N3CCN(c4ccccc4)CC3)CC2=O)cc1 (stereo unspecified)	CHO-K1 Ca ag 16.0
COc1ccccc1Nc1c2c(nc3ccccc13)CCC2	none
CN1CCN(c2ccc(Cl)cc2NC(=O)CN2C(=O)NC(C)(c3ccccc3)C2=O)CC1 (stereo unspecified)	none
CCNC(=S)NNC(=O)c1ccc(=O)n(Cc2ccccc2)c1	none
CCCCCOc1ccc(NC(=O)C(=O)NCC2CCCN2CC)cc1 (stereo unspecified)	CHO-K1 Ca antag 24.9
COC(=O)c1ccc(CN2CCC(n3nccc3NC(=O)C3CCCC3)CC2)cc1	M1 ag 21.3
CN=Cc1nc(-c2ccccc2)oc1O	none
CN(CCO)c1ncnc2nc[nH]c12	none
O=c1c2cc([N+](=O)[O-])ccc2nc2n1CCCC2	none
C[C@H](O)[C@@H]1CN2CCc3c([nH]c4ccccc34)[C@@H]2C[C@@H]1N(C)C(=O)Nc1cccc2ccccc12	none
COc1ccc(C(=O)C2CCCN(C3Cc4ccccc4C3)C2)c(OC)c1 (stereo unspecified)	M1 antag 29
CCCC(=O)NC(=S)Nc1ccc(NC(=O)c2cccs2)cc1	none
CC(C)CCC(CCN1CCCC1)c1ccc2c(c1)OCO2 (stereo unspecified)	M1 antag 57
O=[N+]([O-])c1ccc(N2CCN(C(=S)Nc3ccc(F)cc3F)CC2)cc1	CHO-K1 Ca antag 24
COc1ccc(CN2C(=O)c3cccnc3C2=O)cc1S(=O)(=O)N(C)c1cccc(C)c1	none
COc1c(F)c(F)c(C(=O)Nc2ccc(N3CCN(Cc4ccccc4)CC3)cc2)c(F)c1F	M1 antag 47
COc1ccc(N/C=C(\C#N)S(=O)(=O)c2ccc(OC)cc2)cc1	none
CC(=O)Nc1cc(-c2ccccc2)cn2c(-c3cccc(C(C)=O)c3)cnc12	none
CCOC(=O)N1CCN(C(c2cccc(OC)c2)c2sc3nc(C)nn3c2O)CC1 (stereo unspecified)	none
CN(C)c1ccc(-c2csc(C(O)c3ccc(F)cc3)n2)cc1 (stereo unspecified)	CHO-K1 Ca ag 23, M1 ag 18
CC(C)=CCN1CCN(Cc2nc(-c3ccccc3)cs2)CC1CCO (stereo unspecified)	M1 antag 34
CC(C)(C)c1nnc(N/N=C/c2cc(Br)ccc2O)n(N)c1=O	M1 antag 35.3
COCc1cc(C)nc2sc3c(=O)n(Cc4ccco4)nnc3c12	CHO-K1 Ca antag 26
Nc1nc2ccccc2nc1N1CCCC1	none
Cc1cc(NS(=O)(=O)c2c(C)[nH]c(=O)[nH]c2=O)ccc1Br	none
Cc1cccc(OCC(=O)Nc2ccc3oc(=O)ccc3c2)c1	CHO-K1 Ca ag 19
O=C(CCCN1CCC(c2ccccc2)C1)c1ccc2c(c1)OCCO2 (stereo unspecified)	M1 antag 35
CC(=NNc1nc2ccccc2o1)c1ncccn1	CHO-K1 Ca antag 31
CN1CCN(C(c2cccc(Cl)c2)c2ccccc2Cl)CC1 (stereo unspecified)	M1 antag 87.6
Cc1ccc(C(C)C)c(OCCCN(C)Cc2ccccc2)c1	M1 antag 58.7
COc1ccc(-c2cn(-c3ccc(SC(F)F)cc3)c3[n+]2CCC3)cc1OC	none
CCOc1ccc(NC(=O)c2ccc(F)c(S(=O)(=O)N3CCCC3)c2)cc1	CHO-K1 Ca antag 24
O=C(CS(=O)(=O)c1ccc(F)cc1)NCCS(=O)(=O)c1ccccc1	none
CCCCCc1ccc(OCCC[n+]2ccccc2)c(CCCCC)c1	M1 antag 69
